# A selection: hits, their analogues and other compounds. The true share with any hit is near 11%.
# NS1 function inh: blocks influenza NS1 protein function; Potency, µM (highest dose often 46.1 µM), for the others: at the highest dose activity, positive = more growth; 0.4% of 270,000 active; calls by dose curve; note: actives are rising curves; nearly all actives have a fitted effect of over 50% in size
#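 Growth recovery, yeast-based: influenza A NS1 expressed in S. cerevisiae causes slow growth, and suppressors are detected by OD600. The parent strain without NS1 is used as positive control.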
# HCV inhibitor: blocks hepatitis C virus; Huh7.5.1 HCVcc-Cre infection, luciferase reporter, 44 h; Potency, µM (top dose mostly 41.8 µM), for the others: at the top dose activity change, negative = inhibition, hits mostly inhibitors; 3.4% of 340,000 active; note: % is set by controls: 0 for no effect and ±100 for the full control effect
#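 Antiviral activity was scored by luciferase reporter output from cells infected with HCVcc-Cre (~0.5 moi) in presence of compound, 44 h infection period, cells seeded 1,000/well 4 h prior.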
# Pf growth 96h: P. falciparum growth inhibition at 96 hour, primary screen for plastid delayed-death inhibitors | 6.9% of 320,000 active | Potency, µM (titrated, usually from 28.7 µM), for the others: at the highest dose activity change, negative = inhibition, most hits filed as inhibitors | P. falciparum luciferase reporter growth, 96 h | AID 504834; note: % is set by controls: 0 for no effect and ±100 for the full control effect
#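 P. falciparum expressing integrated firefly luciferase grown in erythrocytes (2% hematocrit, 0.05% parasitemia final) with compounds for 96 hours at 37 C, 5% CO2. Growth inhibition read as loss of luminescence after adding luciferase detection reagent.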
# VACV Venus inh: vaccinia inhibition (Venus reporter); Vaccinia virus Venus reporter expression, fluorescence; Potency, µM (series often up to 36.5 µM), inactives show at the highest dose activity change, negative = inhibition, usual class: inhibitors; 0.46% of 330,000 active; AID 720580; calls by dose curve; tested in A549 cells; note: % is set by controls: 0 for no effect and ±100 for the full control effect; nearly all actives have a fitted effect of over 30% in size
# VACV mCherry inh: inhibitors of vaccinia virus infection (mCherry reporter signal); Vaccinia virus mCherry reporter infection, fluorescence; Potency, µM (titrated, usually from 36.5 µM), inactives show at the highest dose activity change, negative = inhibition, hits mostly inhibitors; 0.63% of 310,000 active; calls by dose curve; tested in A549 cells; note: % is set by controls: 0 for no effect and ±100 for the full control effect; nearly all actives have a fitted effect of over 35% in size
# Pf growth 48h: P. falciparum growth inhibition at 48 hours (one generation); P. falciparum luciferase growth in erythrocytes, 48 h; 5.9% of 310,000 active; Potency, µM (titrated, usually from 28.7 µM), inactives show top-dose activity change, negative = inhibition, hits mostly inhibitors; note: % is set by controls: 0 for no effect and ±100 for the full control effect
#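 Here the parasites carry a stable luciferase gene and grow inside erythrocytes in Albumax-based RPMI medium with compound for one erythrocytic cycle. Activity is scored as loss of luminescent signal.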
# The depositor's hits bear a star; i = inactive; ? = inconclusive; . = no result shown; [ ] = dose if it differs, or a comment. Unless noted, calls come from the whole dose curve; as a rule, active = well fitted inhibition curve with a large enough effect; inconclusive = small, poorly fitted or top-dose-only effect, or another doubt; inactive = no such curve, though single readings can be large or run the other way. Potency is the fitted concentration of half-maximal effect.
SMILES,NS1 function inh,HCV inhibitor,Pf growth 96h,VACV Venus inh,VACV mCherry inh,Pf growth 48h
O=[N+]([O-])c1cc(/C=N/Nc2nc3ccccc3[nH]2)c(O)cc1O,?,?,0%,?,2.8µM*,2.1µM*
CCC1CCc2sc(C(=O)NCC(c3ccccc3OC)N3CCCC3)cc2C1 (stereo not drawn),.,7.1µM*,9.3µM*,.,.,10µM*
CC(C)NC(=O)c1ccc(NC(=O)CC2SC(N3CCCC3)=NC2=O)cc1 (stereo not drawn),.,10%,32%,.,.,2%
CC(C)CC(=O)NC(=S)Nc1ccc(N2CCN(C(=O)c3cccs3)CC2)cc1,9%,?,?,-16%,i,10µM*
Cc1ccc(-c2nnc(-n3nc(C)cc3C)c3ccccc23)cc1,-16%,3%,-68%,-17%,i,-8%
CC(C)Sc1nc2ccccc2c(=O)[nH]1,1%,6%,-10%,.,.,.
COc1ccc(C(CNC(=O)/C=C/c2c(Cl)nc3ccccn23)N(C)C)cc1 (stereo not drawn),.,?,?,-9%,-15%,-18%
COc1c(C)cc(C(=O)C2CCCN(C(=O)c3cc(C)n(C)n3)C2)cc1C (stereo not drawn),-8%,?,22%,-6%[7.34 µM],-9%[7.34 µM],-2%
Cc1ccc(NC(=O)C23CCC(C)(C(=O)[C@H]2Br)C3(C)C)cc1 (stereo partly drawn),2%,6%,-2%,.,.,-16%
CCc1ccc(C(=O)COC(=O)c2cc([N+](=O)[O-])ccc2N2CCOCC2)cc1,.,1µM*,?,-22%,?,?
CCOC(=O)c1c(-c2ccccc2)c2cc(OC)ccc2n1CCCN(C)C,-7%,14µM*,65%,.,.,9.3µM*
COc1cccc(C(=O)N(Cc2cc3cc(C)ccc3[nH]c2=O)CC2CCCO2)c1 (stereo not drawn),1%,-5%,.,.,.,9.3µM*
Cn1c(C(=O)NCCCN2CCN(c3ccccc3F)CC2)cc2c(=O)n(C)c3ccccc3c21,-38%,-13%,9.3µM*,-22%,?,.
CC(C)C[C@H]1CNC(=S)N1CC1CCCN1C[C@H](CC(C)C)N1C[C@H](Cc2ccc(O)cc2)N(CC2CCCCC2)C1=S (stereo partly drawn),.,10µM*,.,?,?,.
Cc1cc2[nH]c(=O)c(=O)[nH]c2cc1S(=O)(=O)N1CCN(c2cccc(C(F)(F)F)c2)CC1,11%,-8%,?,4%,1%,?
CCCc1ccc(-c2cc(C(=O)N/N=C/c3ccc([N+](=O)[O-])o3)c3ccccc3n2)cc1,0%,10µM*,1.7µM*,?,?,.
COc1ccccc1N1CCN(C2CCCN(Cc3ccccc3OCCO)C2)CC1 (stereo not drawn),2%,2%,1.7µM*,-3%,-6%,?
CC1(C)CC(=O)C2=C(C1)N1C(=C(C#N)C2c2ccccc2Cl)N=C(N)c2ccccc21 (stereo not drawn),-23%,?,60%,-15%,-10%,13µM*
Cc1cc(C)n(CC(O)Cn2ccc3ccccc32)n1 (stereo not drawn),2%,-14%,?,.,.,.
Cc1ccc(S(=O)(=O)N(C)c2ccc(OCC(=O)Nc3nc4ccccc4s3)cc2)cc1,3%,?,3.3µM*,-26%,?,4.7µM*
CCOc1ccc(CC(=O)Nc2c(C(=O)c3ccc(C)cc3)oc3ccccc23)cc1OCC,.,.,.,-7%,-3%,.
COc1ccccc1-n1c(SCC(=O)N2CCOCC2)nc2cccnc21,4%,14%,40%,-18%,-11%,24%
CCCC(=O)NC(c1ccc(OCC)cc1)c1ccc(OC)c(OC)c1 (stereo not drawn),-3%,-12%,3%,-2%,-14%,?
O=[N+]([O-])c1cccc(Nc2nc(Cl)nc(Cl)n2)c1,.,-3%,12µM*,-1%,i,49%
COc1cc2ccccc2cc1C(=O)Nc1cc(-c2nc3ccccc3o2)ccc1C,.,.,.,-1%,-1%,.
SMILES,NS1 function inh,HCV inhibitor,Pf growth 96h,VACV Venus inh,VACV mCherry inh,Pf growth 48h
O=C(Cc1c(Cl)cccc1Cl)NCCc1ccc(Cl)cc1,-1%,0%,55%,-3%,-8%,0%
COc1ccc(C2C(C#N)=C(N)N(c3sc4c(c3C#N)CCCC4)C3=C2C(=O)CC(C)(C)C3)cc1OC (stereo not drawn),8%,?,5.2µM*,.,.,.
COc1ccc(C(c2nnnn2CC2CCCO2)N2CCN(c3ccccc3)CC2)cc1 (stereo not drawn),-10%,1%,34%,10%,.,?
COc1ccc(Cc2nc(-c3cccc(C)c3)no2)cc1,1%,-21%,15µM*,-18%,.,.
CN(Cc1ccccc1)C(=O)CCNS(=O)(=O)c1ccc2c(c1)oc(=O)n2C,3%,0%,?,.,.,-12%
CCCn1c(CN(C)Cc2ccccc2)nc2c1c(=O)n(C)c(=O)n2C,-3%,7.9µM*,45%,.,.,-15%
CCCN1CCN(C(=O)c2cc(COc3ccc4ncccc4c3)on2)CC1,19%,10µM*,-23%,-10%,i,-8%
Cc1ccc2occ(CC(=O)N(Cc3ccc(Cl)cc3)Cc3ccco3)c2c1,.,.,.,-13%,-8%,.
COc1ccc(-n2nc(C(=O)NCCCN3CCOCC3)c3ccccc3c2=O)c(OC)c1,-6%,20%,-7%,-16%,0%,-5%
CC1=C(C(=O)OCC2CCCO2)C(c2ccccc2)C2=C(CCCC2=O)N1 (stereo not drawn),.,1%,?,-11%,i,18%
O=C(Cc1ccccc1)NC(C(=O)O)C(O)c1ccc([N+](=O)[O-])cc1 (stereo not drawn),2%,9%,10µM*,.,.,23%
COC(=O)C1=C(C)N(Cc2cccnc2)C(=O)/C1=C\c1sccc1C,-6%,11µM*,50%,-17%,?,?
CC(=O)N1C(=O)NC(c2ccccc2)=C([N+](=O)[O-])C1c1ccccc1 (stereo not drawn),29%,24%,?,-12%,i,-14%
COc1cc(C(=O)NCC(=O)NCCN2C(=O)S/C(=C\c3ccccc3Cl)C2=O)cc(OC)c1OC,.,?,35%,-22%,-12%,?
O=C(CC(NC(=O)OCc1ccccc1)C(=O)O)OCc1ccccc1 (stereo not drawn),5%,6%,24%,0%,i,-23%
CCOc1ccc2c(ccc(/C=C\c3cc(C)c4cccnc4c3O)[n+]2C)c1,-41%,.,.,.,.,.
